# Measured values published in PubChem BioAssay AID488969 (Vanderbilt High Throughput Screening Facility, 2010).
# Over roughly 110,000 compounds, “z-score” has its median near -0.1; the highest 2% begin near 2. The full list was thinned out, with the highest values kept by preference. Activity calls are given as the source filed them.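 The calls were made as follows: active = z-score in the third read window above 3 or below -3; inactive = the rest.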
# Biological target: Metabotropic glutamate receptor 8 (Rattus norvegicus) (UniProt P70579)
# Assay: rat mGluR8 modulators via GIRK flux, primary screen, cell-based, thallium flux, HTS (AID 488969)
# Details: HEK293 rat mGluR8, GIRK (G protein-gated inwardly rectifying potassium channel) thallium flux, FluoZin2; at 10 µM; stronger effect = higher value; submaximal glutamate (EC20) added with thallium
# Metabotropic glutamate receptor 8 (Rattus norvegicus), sequence (P70579 whole entry, looked up): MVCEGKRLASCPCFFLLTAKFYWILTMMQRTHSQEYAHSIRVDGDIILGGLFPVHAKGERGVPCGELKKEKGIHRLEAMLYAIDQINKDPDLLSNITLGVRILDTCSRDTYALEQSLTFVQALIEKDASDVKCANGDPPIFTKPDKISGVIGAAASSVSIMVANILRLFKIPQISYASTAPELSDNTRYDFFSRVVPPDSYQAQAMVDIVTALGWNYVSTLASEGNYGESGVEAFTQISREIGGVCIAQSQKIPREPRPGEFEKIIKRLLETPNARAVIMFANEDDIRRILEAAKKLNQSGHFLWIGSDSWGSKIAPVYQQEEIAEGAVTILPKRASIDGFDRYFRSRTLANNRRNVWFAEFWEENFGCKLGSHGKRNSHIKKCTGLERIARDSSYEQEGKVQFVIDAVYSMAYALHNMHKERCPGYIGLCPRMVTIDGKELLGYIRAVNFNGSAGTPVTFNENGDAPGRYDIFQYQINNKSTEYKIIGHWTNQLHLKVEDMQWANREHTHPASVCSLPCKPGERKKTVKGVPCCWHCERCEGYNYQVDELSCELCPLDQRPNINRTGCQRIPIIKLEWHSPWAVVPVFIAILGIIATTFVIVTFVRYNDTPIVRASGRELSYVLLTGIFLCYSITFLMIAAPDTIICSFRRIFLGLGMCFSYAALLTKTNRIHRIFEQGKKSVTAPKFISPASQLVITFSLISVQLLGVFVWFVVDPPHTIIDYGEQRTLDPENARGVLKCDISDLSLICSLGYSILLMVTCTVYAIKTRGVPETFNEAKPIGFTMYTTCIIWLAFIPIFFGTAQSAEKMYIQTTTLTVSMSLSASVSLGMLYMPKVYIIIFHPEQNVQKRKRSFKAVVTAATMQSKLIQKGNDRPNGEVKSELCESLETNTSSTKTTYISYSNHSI
row,SMILES,z-score
1,O=C(O/N=C\c1ccc(N2CCCCC2)c([N+](=O)[O-])c1)c1cccc(Cl)c1,-0.494
2,CCN(CC)CCCn1c(=S)[nH]c2cc(OC)c(OC)cc2c1=O,-0.0622
3,O=C(CSCCO)Nc1cccc([N+](=O)[O-])c1,-1.53
4,CCCn1nnnc1NC(=O)c1ccc2ccccc2c1,8.08 (active)
5,Fc1ccc(NC(=S)N2CCCc3ccccc32)cc1,-0.143
6,Cc1ccc(NC(=O)c2cc(-c3ccccc3)nn2-c2ccccc2)cc1,1.28
7,COc1cc(/C=C2\SC(=S)NC2=O)ccc1OS(=O)(=O)c1ccccc1,15.1 (active)
8,CCN(CC)CCCn1c(=S)[nH]c2cc(C(=O)OC)ccc2c1=O,0.199
9,COc1ccc(Cl)cc1NC(=S)NCCc1c[nH]c2ccccc12,0.142
10,O=C(CN1C2=NCCCN2c2ccccc21)c1ccc(Cl)cc1Cl,0.287
11,COc1ccccc1-n1c(CCn2nc(C)c(Br)c2C)n[nH]c1=S,-0.472
12,CCCc1cc(C(N)=S)ccn1,2.24
13,O=C(CN1CCN(c2ccccc2)CC1)Nc1cccc(C(F)(F)F)c1,0.756
14,CCOC(=O)Cn1c(C)cc(=O)c2cccc(C)c21,-0.0778
15,N#Cc1cc2c(nc1SCC(N)=O)CCCCC2,-0.0763
16,Cc1ccc(Cl)c2c1NC(=O)C2(O)CC(=O)c1ccc(F)cc1 (stereo unspecified),-0.203
17,COc1cc(-c2nnc(CSc3nc4ccccc4s3)o2)cc(OC)c1OC,-3.36 (active)
18,CN(CC(=O)Nn1cnnc1)S(=O)(=O)c1ccccc1,-0.262
19,COc1cc(C=O)c(Br)cc1OC1CCCC1,2.09
20,Fc1ccc(CN2C3=NCCCN3c3ccccc32)cc1,-0.37
21,CCCC(=O)Nc1nc2ccc(S(=O)(=O)N3CCCCC3)cc2s1,-0.273
22,CSc1nc2nccc(-c3ccc(-c4ccccc4)cc3)n2n1,-0.5
23,CCc1ccc(/C=C/C(=O)c2c(C)cc(C)[nH]c2=O)cc1,-0.106
24,COc1ccc(S(=O)(=O)N(C)CC(=O)Nc2ccc(C(F)(F)F)cc2)cc1Cl,1.57

row,SMILES,z-score
1,Cn1c(SCC(=O)Nc2ccccc2)nnc1-c1ccc(NC(=O)CCc2ccccc2)cc1,-0.164
2,COC(=O)C1=NN(C(=O)c2ccc(C)cc2)C(O)(c2ccc(Cl)cc2)C1 (stereo unspecified),8.48 (active)
3,CCOc1ccc2nc(NC(=O)C3CCCN(S(=O)(=O)c4cccs4)C3)sc2c1 (stereo unspecified),0.284
4,CCN1CCN(Cc2cccc(Oc3ccc(Cl)cc3)c2)CC1,0.924
5,COCCCn1ccc(O)c(Cc2ccc(F)cc2)c1=O,-0.0433
6,COC(=O)C(CC(C)C)NC(=O)c1ccc([N+](=O)[O-])cc1 (stereo unspecified),2.03
7,CCCCSc1nc(C)nc2c1c(=O)n(C)c(=O)n2C,-0.303
8,CC(C)CC(=O)Nc1nnn(C)n1,0.332
9,Cc1ccc(NC(=O)c2sc3nc4c(c(-c5ccco5)c3c2N)CCC4)cc1,-0.382
10,Cc1ccc(Nc2cc(-n3cccn3)ncn2)c(C)c1,-0.35
11,COc1cccc(NC(=O)C(Sc2nnc3ccccn23)c2ccccc2)c1 (stereo unspecified),-0.184
12,COC(=O)C1(O)CC(C(C)C)=NN1C(=O)c1ccc(Cl)cc1 (stereo unspecified),0.417
13,COc1ccc(CNC(=O)COC(=O)c2cc(-c3ccc(Cl)s3)nc3ccccc23)cc1,-0.432
14,Cc1cnc(NC(=O)COc2ccccc2Cl)s1,3.06 (active)
15,C/C(=N/NC(=O)CNc1ccc(C)cc1)c1ccc(Br)s1,0.214
16,CC(C)c1nc(NCc2ccccc2)c(C#N)c2c1CCCC2,-0.133
17,Cc1ccccc1Nc1nc(-c2ccccc2)c(C(=O)Nc2cccnc2)s1,0.177
18,Cc1cccc(Nc2nc(N)c([N+](=O)[O-])c(N3CCCC(C)C3)n2)c1 (stereo unspecified),-0.0648
19,Cc1cc(C)n2nc(C(=O)OCC(=O)c3cc(C)n(C)c3C)nc2n1,-0.164
20,CCOC(=O)c1sc(C)c2c(=O)n(CC)nnc12,0.154
21,CCN(CC)CCCN1C(=O)c2oc3ccccc3c(=O)c2C1c1cccs1 (stereo unspecified),13.2 (active)
22,O=C(NCc1cccs1)c1nc2c(nnn2Cc2ccc(F)cc2)c(=O)[nH]1,-1
23,COc1ccc(/C=N/NC(=O)C(=O)Nc2ccccn2)cc1OC,0.813
24,COC(=O)c1ccc(/C=N\N2CCN(Cc3ccc(C)cc3)CC2)cc1,-0.269

row,SMILES,z-score
1,CC1CCN(C(=S)Nc2ccc(SC(F)F)cc2)CC1,0.000321
2,Nc1cc(-c2ccc(Cl)cc2)nn1S(=O)(=O)c1ccc(Cl)cc1,-0.0623
3,O=C(NC(=S)Nc1ccc(N2CCCCC2)cc1)c1ccco1,-1.53
4,O=C1NC(=O)C2(COC(c3cccnc3)OC2)S1 (stereo unspecified),2.49
5,CCOC(=O)C(C)On1c(-c2cccc(Cl)c2)nc2ccc([N+](=O)[O-])cc21 (stereo unspecified),0.66
6,COc1cc2c(cc1NC(=O)Nc1cccc(C)c1)oc1ccccc12,2.68
7,O=S(=O)(Nc1cccnc1)c1ccc2c(c1)OCCO2,-0.833
8,O=C(COC(=O)CN1C(=O)c2ccccc2C1=O)Nc1ncc(Cl)cc1Cl,0.719
9,CCC(Cc1ccccc1)NC(=O)C1CCC(CNc2c(N3CCCC3)c(=O)c2=O)CC1 (stereo unspecified),0.312
10,Cc1ccc(-c2csc3nc[nH]c(=S)c23)cc1C,15.9 (active)
11,COCC(=O)Nc1nnc(COc2ccc(Cl)cc2)s1,0.279
12,CCOC(=O)C/C(C)=N/NC(=O)COc1ccccc1C,0.0596
13,Cc1cccc(/C=c2\s/c(=C\C(=O)C(C)(C)C)[nH]c2=O)c1,9.35 (active)
14,CCOC(=O)C(CC)Sc1nnc2cc(C)c3ccccc3n12 (stereo unspecified),7.83 (active)
15,O=c1c2cccnc2[nH]c(=S)n1CCCN1CCN(c2ccc(F)cc2)CC1,0.723
16,Cc1ccc(C(=O)NC(=S)/C=C2\N(C)c3ccccc3C2(C)C)cc1,2.66
17,N#Cc1c(NC(=S)NC(=O)c2ccccc2)sc2c1CCC2,0.849
18,CS(=O)(=O)c1ccc2nc(NC(=O)C3COc4ccccc4O3)sc2c1 (stereo unspecified),0.303
19,COc1ccccc1N1CCN(S(=O)(=O)c2ccccc2F)CC1,-0.52
20,COc1cc(C=O)ccc1OS(=O)(=O)c1ccccc1[N+](=O)[O-],-0.429
21,CC(=O)c1cccc(NC(=O)Cn2cc3c(n2)CCCC3)c1,-0.279
22,O=S(=O)(Nc1cc(Cl)ccn1)c1ccc(Cl)cc1,0.404
23,O=c1c2cc(F)ccc2[nH]c(=S)n1CCCN1CCOCC1,3.11 (active)
